An excerpt weighted towards active compounds, which were near 6.8% of everything screened.
Cy5 interf NS3h: Cy5 fluorescence interference, HCV helicase counter-screen. AID 720488. Cy5-dT15 DNA with NS3h; actives lie on both sides; signal over control mean, under 1 quenches. hit rate 6% among 16,000. fluorescence interference ratio at 100 µM;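 active = compound fluorescence over control fluorescence at most 0.8, a quencher, or at least a set upper limit, an enhancer; inactive = ratio between 0.8 and the set upper limit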
NS3h inh CB: blocks HCV NS3 helicase binding to DNA. NS3h Cy5-dT15 DNA binding, fluorescence polarization. inhibition, % at 100 µM. hit rate 1.6% among 16,000. AID 687043;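 active = inhibition above the average over every tested compound plus 3 SD, cut at about 40% in these data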
HCV NS3h conf: hepatitis C NS3 helicase inhibition, confirmation. shares compounds with NS3h inh CB. NS3h binding to Cy5-dT15 DNA, fluorescence polarization. inhibition, % at 100 µM. hit rate 20% among 240;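 active = percent inhibition of 50% or more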
SSB-DNA FP CB: disrupts E. coli SSB binding to DNA in counter-screen; shares compounds with NS3h inh CB; E. coli SSB binding Cy5-dT15, fluorescence polarization; inhibition, % at 100 µM; hit rate 40% among 240;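 active = inhibition of at least 50%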;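 note: displacers lower Cy5 polarization so higher inhibition means more SSB displaced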
Target sequence (P0AGE0 whole entry, looked up): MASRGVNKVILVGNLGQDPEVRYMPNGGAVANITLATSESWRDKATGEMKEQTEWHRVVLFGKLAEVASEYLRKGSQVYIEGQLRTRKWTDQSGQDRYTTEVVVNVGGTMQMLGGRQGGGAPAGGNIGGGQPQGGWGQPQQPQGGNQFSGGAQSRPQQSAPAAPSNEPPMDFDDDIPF
Cy5 SSB interf: counter-screen for HCV NS3 helicase inhibitors: fluorescence interference; Cy5-dT15/E. coli SSB fluorescence interference; actives lie on both sides; shares compounds with NS3h inh CB; fluorescence interference ratio at 100 µM; hit rate 8% among 240;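 active = fluorescence interference ratio at or above 1.2, signal boosting, or at or below 0.8, signal quenching; inactive = ratio between 0.8 and 1.2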;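 note: ratio of compound well signal to mean negative control signal so 1 means no effect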
Cy5 fluor confirm: confirmation counter-screen for HCV NS3 helicase inhibitors: fluorescence interference; hit rate 44% among 240; Cy5-dT15 DNA/NS3h fluorescence interference counterscreen; fluorescence interference ratio at 100 µM, hits read low; shares compounds with NS3h inh CB; AID 720489;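 active = fluorescence interference ratio at or below 0.8 quencher or at or above a set limitenhancer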;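 note: ratio of compound fluorescence to mean of negative controls so 1 means no interference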
* = called active by the depositor; . = not tested or not shown.

SMILES	Cy5 interf NS3h	NS3h inh CB	HCV NS3h conf	SSB-DNA FP CB	Cy5 SSB interf	Cy5 fluor confirm
Cc1ccc(N2C(=O)NC(=O)/C(=C\c3ccc(-c4ccc(C)c([N+](=O)[O-])c4)o3)C2=O)cc1	1.1	61*	2	24	0.96	0.89
COC(=O)c1c(C)oc2ccc(OCc3ccc([N+](=O)[O-])cc3)cc12	1	-4	.	.	.	.
CCOc1ccc(N2C(=O)NC(=O)/C(=C\c3ccc(-c4ccccc4C(=O)O)o3)C2=O)cc1	1	67*	41	39	0.96	0.95
Cc1cc(C)cc(N2C(=O)NC(=O)/C(=C\c3ccc(Cl)cc3)C2=O)c1	1.1	14	.	.	.	.
CCOC(=O)c1sc(NC(=O)c2nn3c(c2Cl)NC(c2cccs2)CC3C(F)(F)F)c(C(=O)OCC)c1C (stereo unspecified)	1	16	.	.	.	.
O=C(COc1ccc2ccccc2c1)Nc1ccc(Cl)cn1	1	9	.	.	.	.
CN(C)c1ccc(NC(=O)N2CCOCC2)cc1	2.1*	157*	55*	82*	1.1	0.95
N#CC(C#N)=Cc1ccc(-c2ccc(Cl)c(C(=O)O)c2)o1	1.1	43*	23	41	0.97	0.79*
Cc1nc2ccccc2n1CC(O)COc1cccc(Cl)c1 (stereo unspecified)	1	11	.	.	.	.
CCOC(=O)c1c(N)nc(C)n1-c1ccc(OC)cc1	1.1	1	.	.	.	.
O=C1N=c2ccccc2=C1c1sc(=S)n(-c2ccc(F)cc2)c1O	0.99	-5	.	.	.	.
Cc1cc(C)cc(N2C(=O)NC(=O)/C(=C\c3ccc(I)o3)C2=O)c1	1.1	46*	39	92*	1	1
Cc1ccc2oc(-c3cccc(NC(=O)c4ccc(-c5ccc([N+](=O)[O-])cc5C)o4)c3C)nc2c1	1.1	6	.	.	.	.
O=C1NC(=S)S/C1=C/c1ccc(-c2ccccc2)o1	1.1	18	.	.	.	.
COc1ccccc1N1C(=O)c2ccc3c4c(ccc(c24)C1=O)CC3	1	4	.	.	.	.
COC(=O)c1c(C(F)(F)F)cc(-c2ccccc2)nc1C	0.92	12	.	.	.	.
COc1ccc(C(=O)Nc2cc(C)nc3ccccc23)cc1OC	0.94	1	.	.	.	.
COc1ccc(CNC(=O)CSc2nc3ccccc3s2)cc1	0.98	7	.	.	.	.
CCOc1ccc(C(=O)Nc2cc(OC)ccc2OC)cc1[N+](=O)[O-]	1.1	89*	16	13	0.93	0.94
Cc1ccc(S(=O)(=O)N=Nc2c(O)[nH]c3ccc(Br)cc23)cc1C	0.98	-6	.	.	.	.
O=C(C(=O)c1ccc(I)cc1)c1ccc(I)cc1	1.1	1	.	.	.	.
Cc1ccc(N2C(=O)NC(=O)/C(=C\c3ccsc3)C2=O)cc1	1.2*	55*	-1	3	0.98	0.74*
O=C(O)Cc1c[nH]c2ccc(O)cc12	0.81	90*	78*	110*	0.88	0.91
O=C(NC(O)C(Cl)(Cl)Cl)c1ccc([N+](=O)[O-])cc1 (stereo unspecified)	1	39	-2	5	1	0.78*
CCCCNC(=O)c1nn2c(c1Cl)NC(c1ccccc1)CC2C(F)(F)F (stereo unspecified)	0.96	21	.	.	.	.
SMILES	Cy5 interf NS3h	NS3h inh CB	HCV NS3h conf	SSB-DNA FP CB	Cy5 SSB interf	Cy5 fluor confirm
CCC(c1ccccc1)c1nnc(NC(=O)Nc2cccc(Cl)c2)s1 (stereo unspecified)	1.2*	47*	4	9	1	0.74*
CCOC(=O)c1c(NC(=O)/C=C/c2ccc(C)o2)sc(C)c1C	0.99	61*	2	3	0.97	0.74*
CC(=O)c1ccc(-n2c(C)ccc2C)cc1	1.1	0	.	.	.	.
Cc1ccc(C=C2C(=O)NC(=S)N(c3ccccc3Cl)C2=O)o1	0.96	60*	31	78*	1	0.79*
COc1cc(OC)c(OC)cc1/C=C1/C(=O)NC(=O)N(c2ccccc2)C1=O	1.2*	44*	3	7	1	1
O=[N+]([O-])c1ccc(Cl)cc1NCCc1ccccc1	0.79*	18	.	.	.	.
COc1cccc(/C=C2\CC/C(=C\c3cccc(OC)c3OC)C2=O)c1OC	0.91	8	.	.	.	.
CC1(C)CC(=O)C=C(Nc2ccc(NC3=CC(=O)CC(C)(C)C3)cc2)C1	1.2	44*	-1	8	1	0.8*
COc1ccc(/C=C2\C(=O)NC(=O)N(c3cc(C)cc(C)c3)C2=O)cc1	1.1	21	.	.	.	.
CCOc1cc(/C=C2\C(=O)NN(c3ccc(Cl)c(Cl)c3)C2=O)ccc1OC(C)=O	0.84	38	29	11	0.88	0.87
COc1ccc(-c2c(-c3ccc(Cl)cc3)nn(-c3ccccc3)c2N)cc1OC	0.9	19	.	.	.	.
O=C(N/C(=C/c1cccs1)c1nc2ccccc2[nH]1)c1ccccc1	1	23	20	36	0.96	0.77*
O=C1/C(=C/c2ccc(-c3ccccc3[N+](=O)[O-])o2)SC(=S)N1c1cccc(Cl)c1	1.1	20	.	.	.	.
CC(=O)Nc1ccc(-c2nc3ccc(-c4ccc5nc(-c6ccc(NC(C)=O)cc6)oc(=O)c5c4)cc3c(=O)o2)cc1	1	56*	4	47	0.97	1
NS(=O)(=O)c1ccc(NC(=S)NC(=O)c2ccccc2)cc1	1	50*	37	83*	1	1
O=C(/C=C/c1ccccc1)NC(=S)Nc1ccc([N+](=O)[O-])cc1Cl	0.9	-2	.	.	.	.
COc1ccc(OCCNc2cc(Cl)ccc2[N+](=O)[O-])cc1	1.1	6	.	.	.	.
CCOC(=O)c1c(C)oc2ccc(NS(=O)(=O)c3cc(C)ccc3C)cc12	0.94	14	.	.	.	.
O=C(COc1ccc2c(c1)oc(=O)c1ccccc12)OCc1ccccc1	0.94	-1	.	.	.	.
O=C(CCN1C(=O)/C(=C/c2ccc(F)cc2)SC1=S)Nc1ncc(Cc2ccc(Cl)cc2)s1	0.94	46*	4	10	0.96	1
Cc1ccc(N2C(=O)C=CC2=O)cc1[N+](=O)[O-]	0.96	75*	61*	9	0.94	0.94
COc1cc(C=O)cc(Br)c1OCc1ccccc1Cl	1	8	.	.	.	.
CCC1=NN2C(=N)/C(=C/c3ccc(-c4cccc(C(=O)O)c4)o3)C(=O)N=C2S1	1	52*	27	87*	0.93	0.85
O=C1C/C(=C/NCCc2ccc(O)cc2)C(=O)N1	1	2	.	.	.	.
CCC(=O)Nc1sc2c(c1C(=O)Nc1ccc(OC)cc1)CCC2	0.9	-7	.	.	.	.
O=C(COc1cccc2ccccc12)NCc1ccco1	0.89	4	.	.	.	.
O=C(CSc1cc(Cl)ccc1Cl)Nc1cccc(C(F)(F)F)c1	0.89	-4	.	.	.	.
Cc1ccc(C(=O)NCCC(C)C)cc1[N+](=O)[O-]	0.95	1	.	.	.	.
Cc1cc(C)c(-n2c(O)c(C=C3C=Nc4ccccc43)c(=O)[nH]c2=O)c(C)c1	1	3	.	.	.	.
COc1ccc(CNC(=O)c2cc(OC)cc(OC)c2)cc1	0.93	8	.	.	.	.

Compound activity as filed in PubChem BioAssay.
